FXIa inh mix = inhibitors of human coagulation factor XIa, pooled mixtures; purified FXIa, fluorogenic substrate; inhibition, % at 5 µM; 0.19% of 62,000 active; AID 680;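 further: each value is inhibition by a whole ten-compound pool holding the compound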
FXIIa mix inh = factor XIIa (human) inhibition, mixture screen; 0.2% of 62,000 active; AID 684; purified FXIIa, fluorogenic substrate, pooled mixtures; P00748; inhibition, % at 5 µM
M1 agonist = agonists of M1 muscarinic receptor | B-score at 10 µM | 3% of 64,000 active | CHO-M1 cells, Fluo-4 calcium fluorescence, agonist mode; stronger effect = higher value | AID 626;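 active means fluorescence rise, raw or as B-score row- and column-corrected plate score, outside the 99.7% band of its plate's samples, either direction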
DAT uptake mod = modulates human dopamine transporter uptake under cocaine. Q01959. LLC-PK1 hDAT cells, [14C]-dopamine uptake with cocaine IC80; actives deviate in either direction. B-score at 10 µM. 1.3% of 110,000 active;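 active means Z score or B-score, a plate-position-corrected score, falls beyond the plate's 99.7% confidence bounds, in either direction; inactive means both scores lie inside the 99.7% bounds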
Target sequence (Q01959 whole entry, looked up): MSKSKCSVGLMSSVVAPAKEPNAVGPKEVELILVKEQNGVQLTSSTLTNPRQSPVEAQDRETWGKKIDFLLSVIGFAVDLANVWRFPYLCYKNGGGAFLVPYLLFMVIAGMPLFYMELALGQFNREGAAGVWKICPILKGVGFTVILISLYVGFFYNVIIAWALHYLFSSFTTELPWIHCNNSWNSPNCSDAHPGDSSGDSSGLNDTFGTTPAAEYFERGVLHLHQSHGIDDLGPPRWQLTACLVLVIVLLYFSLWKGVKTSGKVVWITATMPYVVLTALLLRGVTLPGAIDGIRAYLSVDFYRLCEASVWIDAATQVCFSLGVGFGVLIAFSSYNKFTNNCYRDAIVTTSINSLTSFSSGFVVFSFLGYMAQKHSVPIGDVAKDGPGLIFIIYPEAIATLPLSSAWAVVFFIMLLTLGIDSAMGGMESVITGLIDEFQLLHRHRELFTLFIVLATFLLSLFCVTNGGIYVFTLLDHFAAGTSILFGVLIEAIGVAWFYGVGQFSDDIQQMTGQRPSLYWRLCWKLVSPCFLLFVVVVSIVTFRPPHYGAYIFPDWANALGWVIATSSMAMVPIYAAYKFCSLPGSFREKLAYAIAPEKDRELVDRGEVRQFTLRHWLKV
D1 allo mod = D1 dopamine receptor (human) allosteric modulation; HEK293 D1, CRE-luciferase, dopamine EC30 potentiation; actives deviate in either direction; B-score at 10 µM; 5.9% of 58,000 active; AID 641;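 active means luminescence count or its row- and column-corrected plate score outside the 99.7% band of the plate's sample wells, on either side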
M1 antagonist = blocks the rat M1 muscarinic receptor response to acetylcholine | P08482 | CHO-M1 cells, Fluo-4 calcium, ACh EC80 antagonist mode; stronger effect = lower value | B-score at 10 µM | 3.4% of 64,000 active | AID 628;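 active means calcium fluorescence response, raw or row-and-column corrected B-score, differing from the plate sample mean either way at a set confidence level, mostly lower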
D1 mod confirm = D1 receptor (human) allosteric modulation, confirmed; shares compounds with D1 allo mod; AID 642; 88% of 2,200 active; HEK293 D1 CRE-luciferase, dopamine EC30 potentiation; stronger effect = higher value; luminescence at 10 µM;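 active means luminescence in either of two replicates above the same-plate mean plus 3 SD of the low-dose dopamine control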
D1 ag no DA = secondary test of D1 modulators: activity without dopamine | shares compounds with D1 allo mod | HEK293 D1 CRE-luciferase, luminescence, no dopamine; stronger effect = higher value | luminescence at 10 µM | 0.8% of 1,900 active; in the data active means luminescence above about 3900
Isoprot counter = counter-screen for D1 modulators: isoproterenol response in HEK293 cells; HEK293 D1 CRE-luciferase, isoproterenol EC30 counter-screen; calls only at 10 µM; 63% of 2,200 active; shares compounds with D1 allo mod; AID 647;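 active means luminescence in either replicate above plate mean of wells with a partly effective reference agonist dose plus 3 SD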;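 further: isoproterenol raises cAMP through native beta-adrenoceptor Gs so signal bypasses D1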
Each line names hits and unclear results; the compound was inactive in the other large screens (follow-up assays come after a bar, where shown). An excerpt weighted towards active compounds, which were near 7.4% of everything screened. Unless noted, no stated cut-off is given here; in the data, active means inhibition above about 20% (passing the limit was not always enough); inactive means the rest.

CC(=O)c1cc(C(=O)Nc2ccc(C(=O)O)cc2)oc1C	none (no result: FXIa inh mix, FXIIa mix inh, M1 agonist, D1 allo mod, M1 antagonist)
COC(=O)c1[nH]c2ccc(Cl)cc2c1NC(=O)CN1CCc2cc(OC)c(OC)cc2C1	none
CSc1ccccc1-n1nnnc1SCc1ccccc1	D1 allo mod 3.8 | D1 mod confirm 7588 | Isoprot counter inactive
CCNc1nc(OC)nc(Oc2ccc(C(=O)OC)cc2)n1	none (no result: FXIa inh mix, FXIIa mix inh, M1 agonist, D1 allo mod, M1 antagonist)
CCOC(=O)Cc1c(C)c2ccc(N(CC)CC)cc2oc1=O	none (no result: DAT uptake mod)
CC(C)Oc1ccc2c3c(c(=O)oc2c1)CCC3	D1 allo mod 5.8 | D1 mod confirm 11556 | D1 ag no DA inactive | Isoprot counter active
Cc1ccc2nc(NC(=S)NC(=O)c3cccs3)sc2c1	none (no result: FXIa inh mix, FXIIa mix inh, M1 agonist, D1 allo mod, M1 antagonist)
c1ccc(OCc2nn3c(Cn4nnc5ccccc54)nnc3s2)cc1	none
COC(=O)c1ccc(NC(=O)C2C3C=CC(O3)C2C(=O)O)cc1 (configuration not stated)	none
O=C(CCn1c(=O)oc2ccccc21)Nc1cccc(Cl)c1	D1 allo mod 14 | D1 mod confirm inactive | D1 ag no DA inactive | Isoprot counter inactive
Cc1nc(NS(=O)(=O)c2ccccc2)sc1NC(=O)OCCN(C)C	none (no result: FXIa inh mix, FXIIa mix inh, D1 allo mod)
c1ccc2[nH]c(CN3CCN(c4ncnc5c4oc4ccccc45)CC3)nc2c1	D1 allo mod 9.6 | D1 mod confirm 14816 | Isoprot counter active
CCOC(=O)c1ccc(Oc2nc(NC)nc(OC)n2)cc1	D1 allo mod 3.8, M1 antagonist 2.7 | D1 mod confirm 9704 | D1 ag no DA inactive | Isoprot counter active
Nc1nnc(-c2cn(-c3ccccc3)nc2-c2ccccc2)o1	D1 allo mod 3 | D1 mod confirm 15252 | D1 ag no DA inactive | Isoprot counter active
Cc1ccc(S(=O)(=O)N2CC3CCC2C3)cc1 (configuration not stated)	D1 allo mod 4.4 | D1 mod confirm 6724 | Isoprot counter inactive
CCNc1nc(NC(C)C)nc(N(C#N)CCOc2ccc(Cl)cc2Cl)n1	D1 allo mod 3.2 | D1 mod confirm 11108 | D1 ag no DA inactive | Isoprot counter active
Cc1cccc(-c2c3c(=O)n(C)c(=O)n(C)c3c3cccnn23)c1	D1 allo mod 22 | D1 mod confirm 23480 | D1 ag no DA inactive | Isoprot counter active
CCN1CCN(Cc2ccc(NC(=O)c3ccc(C)c(NC(=O)c4ccno4)c3)cc2C(F)(F)F)CC1	none (no result: FXIa inh mix, FXIIa mix inh, M1 agonist, D1 allo mod, M1 antagonist)
Cc1cccn2c(=O)c3cc(C(=O)NC(C)C)c(=N)n(Cc4ccncc4)c3nc12	none (no result: M1 agonist, DAT uptake mod, M1 antagonist)
CCOc1ccc(CCNC(=O)CCN2C(=O)COc3ccccc32)cc1OCC	D1 allo mod 2.7 | D1 mod confirm 9680 | D1 ag no DA inactive | Isoprot counter active
CS(=O)(=O)c1ccc2nc(NC(=O)C3COc4ccccc4O3)sc2c1 (configuration not stated)	none
Cc1ccc(C)c(OCCOCCN2CCOCC2)c1	none
CCN(CC)c1nc2c(s1)C(=O)NCCC2	none (no result: FXIa inh mix, FXIIa mix inh, M1 agonist, D1 allo mod, M1 antagonist)
O=c1cc(-c2ccccc2)nc2n1Cc1ccccc1-2	D1 allo mod 13 | D1 mod confirm 11948 | Isoprot counter active
CCCn1c(-c2ccc(OC)cc2)nc2nc3ccccc3nc21	none
c1ccn(-c2ncnc3sc4c(c23)CCCC4)c1	D1 allo mod 7.6 | D1 mod confirm 13568 | Isoprot counter active
Clc1cccc(Nc2c3c(nc4ncnn24)CCC3)c1	D1 allo mod 4.7 | D1 mod confirm 8280 | D1 ag no DA inactive | Isoprot counter inactive
CCOC(=O)C1CCN(C2CC(=O)N(c3ccc(OCC)cc3)C2=O)CC1 (configuration not stated)	none
O=C(CSC1=NC(=O)C(Cc2ccccc2)C(=O)N1)NC1CCCCC1 (configuration not stated)	none
CCNc1nc(NC(C)C)nc(N(C#N)Cc2ccccc2)n1	D1 allo mod 8.9 | D1 mod confirm 22672 | D1 ag no DA inactive | Isoprot counter active
CCNc1nc(NCC)nc(C(=O)Nc2ccccc2)n1	none (no result: FXIa inh mix, FXIIa mix inh, M1 agonist, D1 allo mod, M1 antagonist)
c1ccc(CSc2nnc(-c3ccncc3)o2)cc1	none (no result: M1 agonist, D1 allo mod, M1 antagonist)
CCOC(=O)N1CCC(NC(=O)c2cccc3c2C(=O)N(Cc2cccnc2)C3)CC1	D1 allo mod 3.7 | D1 mod confirm 8400 | D1 ag no DA inactive | Isoprot counter inactive
COc1cccc(-n2nnnc2SCC(=O)NC2CCCC2)c1	none (no result: FXIa inh mix, FXIIa mix inh, M1 agonist, D1 allo mod, M1 antagonist)
Cc1ccc2c(c1)c(-c1ccccc1)nc1nncn12	D1 allo mod 9.1 | D1 mod confirm 13296 | D1 ag no DA inactive | Isoprot counter active
CCC1(C)Cc2ccccc2C(Nc2c(C)n(C)n(-c3ccccc3)c2=O)=N1 (configuration not stated)	none (no result: FXIa inh mix, FXIIa mix inh, M1 agonist, D1 allo mod, M1 antagonist)
c1ccc(Cn2nnc3c(N4CCCCCC4)ncnc32)cc1	D1 allo mod 6.4 | D1 mod confirm 7556 | D1 ag no DA inactive | Isoprot counter active
CNc1nc(C)c(C(=O)OCC(=O)OC)s1	D1 allo mod 9.4 (no result: M1 agonist, M1 antagonist) | D1 mod confirm 13828 | D1 ag no DA inactive | Isoprot counter inactive
COC(=O)c1ccccc1NC(=O)Cn1cnc2c(cnn2-c2ccc(C)c(C)c2)c1=O	none (no result: FXIa inh mix, FXIIa mix inh, M1 agonist, D1 allo mod, M1 antagonist)
Brc1ccccc1-c1nnc2sc(-c3ccc4c(c3)OCCO4)nn12	D1 allo mod 3.8 | D1 mod confirm 7796 | D1 ag no DA inactive | Isoprot counter active
O=C(Oc1ccc2ccc(=O)oc2c1)N1CCOCC1	D1 allo mod 3.1 (no result: DAT uptake mod) | D1 mod confirm inactive | D1 ag no DA inactive | Isoprot counter inactive
CCc1nc2scc(-c3ccccc3)c2c(=O)n1N	D1 allo mod 6.6 | D1 mod confirm 14056 | D1 ag no DA inactive | Isoprot counter active
CSc1nncc(-c2ccc(F)c(F)c2)n1	D1 allo mod 4.4 | D1 mod confirm 11748 | D1 ag no DA inactive | Isoprot counter inactive
Clc1cccc(N2CCN(Cc3nc(-c4ccccc4)no3)CC2)c1	none
COc1ccc2nc(NC(=O)CSc3nc4cccnc4n3C)sc2c1	none (no result: M1 agonist, D1 allo mod, M1 antagonist)
COc1ccc(CSc2n[nH]c(C)n2)cc1Br	D1 allo mod 6.5 | D1 mod confirm 10580 | Isoprot counter active
CCCCN(C(=O)CNC(=O)c1ccco1)C(C(=O)NC1CCCCC1)c1ccc(OC)cc1OC (configuration not stated)	none (no result: D1 allo mod)
COC(=O)CCC(NC(=O)c1cc(C)oc1C)C(=O)OC (configuration not stated)	none (no result: FXIa inh mix, FXIIa mix inh, M1 agonist, D1 allo mod, M1 antagonist)
CCOC(=O)c1cc2cc(F)ccc2nc1C	D1 allo mod 10 | D1 mod confirm 12456 | D1 ag no DA inactive | Isoprot counter active
O=C(c1ccccc1F)N1CCN(c2ncccn2)CC1	none (no result: FXIa inh mix, FXIIa mix inh, M1 agonist, D1 allo mod, M1 antagonist)

Assay outcomes from PubChem BioAssay.
